The results in this text go back to PubChem BioAssay AID686971 (National Center for Advancing Translational Sciences (NCATS), 2013).

In all, about 360,000 compounds went through this assay and about 7,500 (2.1%) were called active. About 8% were inconclusive and are not listed. The call rests on the fitted dose curve; in most records, active means well fitted cell-killing curve with a large enough effect; inconclusive means small, poorly fitted or top-dose-only effect, or effect the other way, or another doubt; inactive means no such curve, though single readings can be large or run the other way. What follows is part of a selection rich in actives, with near analogues and random picks from the rest. Entries that show only a call come without a potency.
Potency means the concentration at half of the fitted maximal effect.

A short description of this assay: qHTS for induction of synthetic lethality in tumor cells producing 2HG: qHTS for the HT-1080-IDH1KD cell line. Particulars: HT-1080 IDH1 knockdown viability, ATP luminescence, 48 h; series mostly up to 46.1 µM. A digest of the protocol: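 % activity derives from luminescence (CellTiter-Glo), normalised to DMSO and no-cell wells. HT-1080-IDH1KD cells, 750/well, had 48 h compound exposure at 37 °C.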
(In general: Quantitative high-throughput screening tests each substance at several concentrations.)
`COc1cccc(OC)c1C(=O)N1CCN(Cc2ccccc2F)CC1`: the Potency entry was “inactive”.
On to `O=C(COC(=O)c1ccccc1O)NCc1ccco1`, for which the Potency entry was “inactive”.
On the same count and under the same terms, the result for `Cc1cc(OCC(=O)Nc2nccs2)c2c(C)c(C)c(=O)oc2c1` reads “inactive”.
As for `CN1OC[C@@H]2CN(C(=O)c3cccnc3)[C@H](c3ccc(N4CCCCC4)cc3)C[C@@H]21`, the Potency entry was “inactive”.
Consider `Oc1c(C(c2ccccn2)N2CCOCC2)ccc2cccnc12` (centres undefined), for which the Potency was 0.251 µM (active).
Regarding `Cc1cccc(CS(=O)(=O)c2ncc(Cl)c(C(=O)Nc3ccc(F)cc3)n2)c1`, the Potency is 16.4 µM (active).
The same measure, in the same setting: the value for `C[C@H](CO)N1C[C@H](C)[C@H](CN(C)C(=O)Nc2ccc3c(c2)OCO3)Oc2ncc(Br)cc2C1=O` was “inactive”.
`OC(c1ccccc1)c1nc(/C=C/c2ccc(C(F)(F)F)cc2)cs1` (centres undefined): the Potency result was “inactive”.
Still for that read-out and setting: the result for `CC(=O)Nc1ccc(SCC(=O)NC(=O)c2ccc(Cl)cc2)cc1` reads “inactive”.
Turning to `O=C(NCc1ccc(F)cc1F)[C@@H]1CCCN1C(=O)[C@@H]1CCCN1C(=O)c1cccc(Cl)c1`, the Potency entry is “inactive”.
Still for that read-out and setting: the result for `CCc1nc2c(OCCOc3ccccc3)cccn2c1N(C)C(=O)c1ccccc1F` reads “inactive”; that for `CC(C)(C)c1ccc(C(=O)NCC(=O)OCN2C(=O)c3ccccc3C2=O)cc1`, “inactive”.
On to `Cc1sc2nc(SCC(N)=O)n(C)c(=O)c2c1C`, for which the Potency entry was “inactive”.
`O=C(/C=C/Sc1ncn[nH]1)c1ccc(Cl)cc1`: the Potency was 5.8 µM (active).
For `CC(=O)Nc1cccc(-c2ccnc3c2CC(C)(C(=O)NCc2ccccc2)O3)c1` (centres undefined), the Potency was 0.651 µM (active).
On to `Cc1nnc(NC(=O)CCCOc2ccccc2)s1`, for which the Potency entry was “inactive”.
Regarding `NC(=O)c1ccccc1N(Cc1ccccc1)S(=O)(=O)c1ccccc1`, the Potency entry is “inactive”.
For the molecule `CN(c1ccccc1)S(=O)(=O)c1cc(C(=O)Nc2nc3ccccc3[nH]2)ccc1Cl`, the Potency result is “inactive”.
Take `Cc1ccc2nc(/C(C#N)=C\c3ccc(OC(=O)c4cccs4)cc3)[nH]c2c1`: the Potency was 7.94 µM (active).
Consider `Cc1ccc(S(=O)(=O)N2CC3C(=O)C[C@@H](c4ccccc4Cl)N(S(=O)(=O)c4ccc(C)cc4)C3CC2c2ccccc2)cc1` (some centres undefined), for which the Potency result is “inactive”.
For the molecule `CCN(CC)C(=O)C1=C(C)N(Cc2ccc(OC)cc2)C(=O)C(CC(=O)NCc2ccco2)C1` (centres undefined), the Potency entry was “inactive”.
Take `CCCOc1ccccc1C1CC(=O)Nc2cc3c(cc21)OCO3` (centres undefined): the Potency was 1.84 µM (active).
As for `CCOC(=O)[C@H]1Nc2ccc(Cl)cc2[C@@H]2[C@H]1C1CC(c3ccccc31)N2C(=O)OCc1ccccc1` (some centres undefined), the Potency result was “inactive”.
Take `COc1cc2c(cc1OC)CN(CC(=O)Nc1ccc(F)cc1)CC2`: the Potency result was “inactive”.
Same read-out and setting: the result for `O=C(O)c1ccccc1Cc1ccc(F)c2ccccc12` reads “inactive”; that for `CCn1cc(CN2CCC(C(=O)Nc3cccc(-c4cccc(Cl)c4)c3)CC2)c(C)n1`, 20.6 µM (active); that for `Cn1c(=O)c2cc(NC(=O)NCCc3cccs3)ccc2n1Cc1cccc(C(F)(F)F)c1`, “inactive”.
For `N#Cc1c(NC(=O)C2CCCO2)sc2c1CCCCC2` (centres undefined), the Potency result was “inactive”.
Take `COC(=O)[C@]12CCCCC=C1N(Cc1ccco1)C(=O)[C@H](CC(=O)NCC1CCCCC1)C2`: the Potency result is “inactive”.
As for `C[C@@H]1CN([C@H](C)CO)C(=O)CCCn2cc(nn2)CO[C@H]1CN(C)S(=O)(=O)c1ccc(Oc2ccccc2)nc1`, the Potency result is “inactive”.
On to `Cc1cccc(NC(=O)c2nnn(-c3cccc(C(F)(F)F)c3)c2N)c1`, for which the Potency result was “inactive”.
Still for that read-out and setting: the result for `C#CCNC(=O)C[C@@H]1C[C@@]2(C(=O)OCC)CCCC=C2N(Cc2ccco2)C1=O` reads “inactive”; that for `Cc1ccc(Cl)cc1NC(=S)N(CCN(C)C)Cc1cccs1`, “inactive”; that for `CNC(=O)C1CN(C(=O)c2cccc(S(=O)(=O)N3CCc4ccccc43)c2)c2ccccc2O1` (centres undefined), “inactive”.
Still for that read-out and setting: the value for `COc1ccc(CNS(=O)(=O)c2cc(-c3cc(C)no3)ccc2C(C)C)cc1` was 3.66 µM (active); that for `COc1ccccc1-c1cc(NC(C)=O)c2ncc(-c3ccc(F)cc3)n2c1` was “inactive”; that for `CC1(C(=O)Nc2ccc3c(c2)OCCO3)CN(S(C)(=O)=O)CC(=O)N1Cc1cccc(F)c1` (centres undefined) was “inactive”.
As for `Cc1ccc2cccc([N+](=O)[O-])c2n1`, the Potency result was “inactive”.
Still for that read-out and setting: the value for `c1ccc2cc3[nH]c(CN4CCCCC4)nc3cc2c1` was “inactive”; that for `CN(C)C(=O)c1cccc(-c2cnc3c(NC=O)cc(-c4ccc(C(=O)N5CCOCC5)cc4)cn23)c1` was “inactive”; that for `CC(C)(C)CC(=O)Nc1nnc(SCC(=O)NCc2cccs2)s1` was “inactive”.
On the same count and under the same terms, the value for `C[C@H]1CN([C@@H](C)CO)C(=O)c2cc(Br)cnc2O[C@H]1CN(C)S(=O)(=O)c1cccs1` was “inactive”; that for `CCCCn1nnnc1C1(C)CCC(=O)N1Cc1ccc(OC)c(OC)c1` (centres undefined) was “inactive”.
With `C=C1C=C(C)n2ncc(C(=O)Nc3ccccc3O)c2N1`, the Potency result is “inactive”.
As to `COc1ccc(CCNS(=O)(=O)c2cccc3cccnc23)cc1OC`, the Potency result is “inactive”.
For the molecule `Cn1c(COc2ccc(Cl)cc2)nc2ccccc2c1=O`, the activity, negative = toxicity was 4.13% [at 9.24 µM] (inactive).
Take `COc1ccc(-c2c(C#Cc3ccccc3)c3ccccc3n2C)cc1`: the Potency entry was “inactive”.
As for `Cc1cc(Br)cn2c(Cc3ccccc3C(F)(F)F)c(C3CCCCC3)nc12`, the Potency result was “inactive”.
On the same count and under the same terms, the value for `CCOC(=O)c1ccc(NC(=O)c2nc[nH]c2C(=O)NCc2ccccc2)cc1` was “inactive”.
Still for that read-out and setting: the result for `CCc1nc2ccc(C(=O)NCCNC(C)=O)cn2c1N(CC)Cc1cccc(Br)c1` reads “inactive”; that for `COc1ccc(CNC(=O)Cc2ccc(-c3ccccc3)cc2)cc1OC`, 14.6 µM (active).
As to `CCC(=O)N1Cc2cc(C(=O)NCc3cccc(F)c3)nc(-c3cccc(C4=CCCC4)c3)c2[C@H]1CCO`, the Potency entry was “inactive”.
With `CCN1CCC2(CC1)N=C(c1ccc(F)cc1)C(=S)N2C(=O)c1ccc(C)cc1`, the Potency is 23.1 µM (active).
In the case of `OC(c1ccc(F)cc1)c1ncc(-c2cccc(C(F)(F)F)c2)[nH]1` (centres undefined), the Potency entry is “inactive”.
For the molecule `COc1cccc(/C=C2\C=C(c3ccc(C)cc3)OC2=O)c1OC(C)=O`, the Potency result was “inactive”.
`Cc1ccc(C(=O)Nc2ncccc2C)cc1S(=O)(=O)N1CCOCC1`: the Potency entry was “inactive”.
As to `CCOC(=O)Cc1ncccc1C(=O)Nc1ccc(OC)cc1`, the Potency result was “inactive”.
For `COc1ccc(C2CC(c3cccc(OC)c3)=NN2c2ccc(S(N)(=O)=O)cc2)cc1` (centres undefined), the Potency was 16.4 µM (active).
Regarding `Cc1c(CCO)c(=O)n(-c2ccccc2)n1S(=O)(=O)c1ccc(F)cc1`, the Potency entry is “inactive”.
On to `O=C(c1ccc(CS(=O)Cc2ccccc2Cl)o1)N1CCN(c2ccccc2)CC1` (centres undefined), for which the Potency result is “inactive”.
As for `COc1cccc(C(=O)Nc2ccc(N3CCCC3)cc2)c1`, the Potency is 18.4 µM (active).
With `COc1ccc(-c2nnc(SC(C)C(=O)NC3CC3)o2)cc1` (centres undefined), the Potency result was “inactive”.
Regarding `COc1ccc(-c2csc(Nc3cccc(C)n3)n2)cc1OC`, the Potency entry is “inactive”.
For `CCOC(=O)c1c(NC(=O)COC(=O)c2ccc(S(=O)(=O)C(F)F)cc2)sc(C(=O)N(C)C)c1C`, the Potency result is “inactive”.
As to `COCC(C)NC(=O)COc1nncc2ccccc12` (centres undefined), the Potency entry is “inactive”.
For `COc1ccc(NC(=O)c2sc(=O)n(Cc3ccc(S(=O)(=O)N(C)C)cc3)c2C)cc1`, the Potency entry was “inactive”.
The same measure, in the same setting: the result for `Cc1nc(N2CCOCC2)sc1C(=O)NN` reads “inactive”; that for `CCc1nnc(NC(=O)c2ccco2)s1`, “inactive”; that for `CN1c2ccc(C=O)c3c(C=O)ccc(c23)N(C)C1(C)C`, 11.6 µM (active).
With `CC1(C(=O)NS(=O)(=O)c2ccccc2)CCN1C(=O)C/C=C/c1ccccc1` (centres undefined), the Potency result was “inactive”.
As to `CC(C)Cc1ccc(-c2cc3nc(NCc4cccc(Cl)c4)ccn3n2)cc1`, the Potency is 20.6 µM (active).
For `CC(C)C[C@H]1CN([C@@H](Cc2ccccc2)CN2CCC[C@@H]2CN2C(=O)C(=O)NC[C@@H]2Cc2ccc(O)cc2)C(=O)C(=O)N1CCc1ccccc1`, the Potency entry was “inactive”.
The same measure, in the same setting: the result for `COc1ccc(-c2c(-c3ccc(OC)cc3O)nc(C)nc2C(F)(F)F)cc1` reads “inactive”; that for `CCCNC(=O)c1cc2c(c(-c3cccc(-c4ccc(C#N)cc4)c3)n1)[C@@H](CCO)N(C(=O)CC)C2`, “inactive”; that for `CCCC(=O)N1CCC1(C)C(=O)Nc1ccc(-n2cncn2)cc1` (centres undefined), “inactive”.
`Cc1ccc(CS(=O)(=O)c2ncc(Cl)c(C(=O)Nc3nnc(C)s3)n2)cc1`: the Potency was 20.6 µM (active).
`Cc1[nH]c2ccccc2c1C(=O)CN1CCCC(C)C1` (centres undefined): the Potency result is “inactive”.
As for `Nc1c(-c2ccccc2)nnn1Cc1ccccc1`, the Potency entry is “inactive”.
As to `Cc1ccc(S(=O)(=O)N2CCC(C(=O)NCCC3=CCCCC3)CC2)cc1C`, the Potency result is “inactive”.
Take `COc1ccc(OC)c(Cc2cnc3nc(N)nc(N)c3c2C)c1`: the Potency was 0.0103 µM (active).
As for `COc1ccc(C(C#N)=C2C=CC(=NO)c3ccccc32)cc1`, the Potency is 0.517 µM (active).
Still for that read-out and setting: the result for `Cc1cccc(C)c1NC(=O)C(c1cccc2ccccc12)n1c(=O)c(-c2ccco2)nc2ccccc21` (centres undefined) reads “inactive”; that for `CN(C)S(=O)(=O)Oc1ccccc1C(=O)Nc1ccccc1Cl`, “inactive”.
For the molecule `Cc1ccn(CC(=O)NC2CCCN(Cc3ccccc3F)C2)n1` (centres undefined), the Potency result was “inactive”.
For `CC(C)(C)c1ccc(C(=O)NCCn2c(N)c(C#N)c3nc4ccccc4nc32)cc1`, the Potency is 16.4 µM (active).
As to `CC(C)c1cc(C(=O)NC2CCCCCC2)c2ccccc2n1`, the Potency entry was “inactive”.
Turning to `Cc1cc(Cl)ccc1C(=O)C1CCCN(C(=O)c2ccc3c(c2)OCO3)C1` (centres undefined), the Potency result was “inactive”.
The same measure, in the same setting: the result for `COc1cccc(-c2cc3nc(NCCOc4ccccc4Cl)n(C)c(=O)c3s2)c1` reads “inactive”; that for `CCOCCC(=O)Nc1ccc2c(c1)c(=O)n(C)n2-c1ccc2ccccc2c1`, 1.46 µM (active).
As for `Cc1cccc(C)c1-n1nnnc1C(CCc1ccccc1)N1CCN(C/C=C/c2ccccc2)CC1` (centres undefined), the Potency result is “inactive”.
For the molecule `COc1ccc(/C=C(\C#N)c2c[nH]c3ccccc23)cc1`, the Potency is 0.731 µM (active).
On the same count and under the same terms, the value for `Cc1ccc(CNC(=O)CCNC(=O)Cn2ccc3ccccc3c2=O)cc1` was “inactive”; that for `CN1OC[C@@H]2CN(S(=O)(=O)c3cccc(C(F)(F)F)c3)[C@H](c3ccc(-c4cc5ccccc5o4)cc3)C[C@@H]21` was “inactive”; that for `Cn1nccc1NC(=O)Nc1ccc(OC(F)(F)F)cc1` was “inactive”.
Regarding `CC(OC(=O)c1cccc(S(=O)(=O)N2CCOCC2)c1)C(=O)NCC1CCCCC1` (centres undefined), the Potency result is “inactive”.
`Cc1cccc(C(=O)NC2CCN(CC(=O)Nc3cccc(Cl)c3)CC2)c1`: the Potency entry is “inactive”.
With `N#CCCC(C#N)(c1cccnc1)N1CCOCC1` (centres undefined), the Potency entry is “inactive”.
As for `CCN(CC)CCn1c(/N=C/c2cc(Br)ccc2O)nc2ccccc21`, the Potency entry is “inactive”.
Same read-out and setting: the value for `COC(=O)c1ccc(NCC(=O)c2ccccc2)cc1` was “inactive”.
